Drawing on PubChem BioAssay AID624151 (Broad Institute, 2012), this text covers activation for 49 compounds.

The campaign covered roughly 28,000 compounds. About 410 (1.5%) were called active. The sample holds actives, similar compounds and a random draw of the others, so the mix is not that of the screen. No stated cut-off is given here; in the data, active means activation above about 52%; inconclusive means no clear call, values can overlap the other calls; inactive means below that.

The assay in a line: mutant p53 pathway re-activators, primary screen, cell-based, SW480, luciferase, single point, HTS (AID 624151). The settings on record: SW480 PUMA-promoter luciferase, p53 mutant reactivation; at 9.98 µM; hits give high values.
For `C/C=C/c1ccc2c(c1)O[C@H](CN(C)C(=O)Cc1cccnc1)[C@@H](C)CN([C@H](C)CO)S2(=O)=O`, the activation was -5.22% (inactive).

Take `Cc1ccc2oc(C(=O)Nc3nnc(SCc4ccccc4)s3)c(C)c2c1`: the activation is 17.4% (inactive).

For the compound `CCn1c(SCC(=O)Nc2cc(Cl)c(Cl)cc2Cl)nnc1-c1ccccc1Cl`, the activation is -3.77% (inactive).

Regarding `COc1cccc2cc(C(=O)C3C(=O)C(=O)N(CCN4CCOCC4)C3c3ccc(F)cc3)oc12` (centres undefined), the activation was 4.69% (inactive).

`O=C(C[C@@H]1C[C@H]2c3cc(NC(=O)NC4CCCC4)ccc3O[C@H]2[C@H](CO)O1)NCc1cc(F)ccc1F`: the activation is -2.6% (inactive).

For `C[C@@H]1CCCCO[C@@H](CN(C)S(=O)(=O)c2cn(C)cn2)[C@H](C)CN([C@H](C)CO)C(=O)c2cc(NC(=O)NC3CCCCC3)ccc2O1`, the activation is 17% (inactive).

For `COc1cc(NC(=O)COc2cc(C)c(Br)c(C)c2)c(OC)cc1Cl`, the activation was 0.202% (inactive).

With `COc1ccccc1-n1c(N)cc(=O)nc1SCC(=O)Nc1ccc(Br)cc1`, the activation is 3.88% (inactive).

As to `O=C(CSc1nnc(-c2ccccc2)n1-c1ccccc1)c1cccc([N+](=O)[O-])c1`, the activation is -1.58% (inactive).

Take `CCCC#Cc1cnc2c(c1)C(=O)N([C@H](C)CO)C[C@@H](C)[C@@H](CN(C)C(=O)Nc1ccccc1OC)O2`: the activation is -6.47% (inactive).

Consider `COc1ccccc1CCNC(=O)c1cnccn1`, for which the activation is 18.5% (inactive).

For `COc1ccccc1NC(=O)CSc1n[nH]c(C)n1`, the activation was -9.46% (inactive).

Take `Cc1ccccc1-c1ccc2c(c1)O[C@@H](CN(C)C(=O)Nc1ccc(F)cc1)[C@H](C)CN([C@@H](C)CO)S2(=O)=O`: the activation was -36.4% (inactive).

`Cc1cc2nc(-c3ccc(NC(=O)COc4ccccc4[N+](=O)[O-])cc3)oc2cc1C`: the activation was 68.1% (active).

In the case of `CCc1ccccc1NC(=O)CSc1nnc(N)s1`, the activation is 10.1% (inactive).

Consider `CC(=O)OC[C@H]1O[C@@H](Oc2c(-c3ccc(O)c(O)c3)oc3cc(O)cc(O)c3c2=O)[C@H](O)[C@@H](O)[C@@H]1O`, for which the activation was 7.83% (inactive).

As for `Cc1ccnc(NC(c2cccc([N+](=O)[O-])c2)c2ccc3ccc(C)nc3c2O)c1` (centres undefined), the activation was -13.9% (inactive).

In the case of `CC(NS(=O)(=O)c1ccc(F)cc1)C(=O)Nc1ccc(I)cc1` (centres undefined), the activation is -13.8% (inactive).

Regarding `C[C@H]1CN([C@@H](C)CO)C(=O)c2cc(C#CCN(C)C)cnc2O[C@H]1CN(C)C(=O)Cc1ccccc1`, the activation is -0.24% (inactive).

As to `O=C(CSc1nnc(-c2ccccc2F)n1-c1ccccc1)Nc1ccc(Br)cc1`, the activation was -2.35% (inactive).

Take `COCC#Cc1cnc2c(c1)C(=O)N([C@H](C)CO)C[C@H](C)[C@@H](CN(C)C(=O)Nc1cc(F)ccc1F)O2`: the activation is 13.3% (inactive).

With `COc1ccc(C#Cc2cnc3c(c2)C(=O)N([C@H](C)CO)C[C@H](C)[C@@H](CN(C)C)O3)cc1`, the activation is 0.282% (inactive).

`COc1cccc(C#Cc2cnc3c(c2)C(=O)N([C@@H](C)CO)C[C@H](C)[C@H](CN(C)CC2CC2)O3)c1`: the activation is 4.89% (inactive).

With `COc1cc(Cl)c(C)cc1NC(=O)CN(C)S(=O)(=O)c1ccc2ccccc2c1`, the activation was 14.5% (inactive).

Regarding `CCc1cc(C(=O)OC)c(NC(=S)Nc2ccc(OC)cc2[N+](=O)[O-])s1`, the activation was 62.7% (active).

Take `Cc1ccc(C(=O)O)cc1S(=O)(=O)NCCCO`: the activation was -7.19% (inactive).

With `COc1ccccc1NC(=O)C1=C(C)Nc2nnnn2C1c1ccccc1OCc1ccccc1` (centres undefined), the activation is 11.3% (inactive).

Consider `CCCNC(=O)N(C)C[C@@H]1Oc2ncc(-c3cccc(C#N)c3)cc2C(=O)N([C@@H](C)CO)C[C@H]1C`, for which the activation is 0.271% (inactive).

Turning to `CS(=O)(=O)N(CC(=O)Nc1ccccc1C(=O)N1CCOCC1)c1ccc(I)cc1`, the activation is 9.09% (inactive).

Turning to `Cc1cc(=O)oc2cc(OC(C)C(=O)Nc3ccc(N4CCOCC4)cc3)ccc12` (centres undefined), the activation was 7.05% (inactive).

For `Cc1[nH]c2ccccc2c1C(=O)CSc1ccc2ccccc2n1`, the activation was -16.4% (inactive).

On to `O=C(CN(C1CCCCC1)S(=O)(=O)c1ccc(Cl)cc1)Nc1ccccc1C(F)(F)F`, for which the activation was 3.31% (inactive).

`Cc1cc(C)c2oc(-c3ccc(C)c(NC(=O)COc4ccccc4C)c3)nc2c1`: the activation was -4.75% (inactive).

With `COc1ccc2c(c1)C(=O)CC(c1ccccc1)O2` (centres undefined), the activation was 60.3% (active).

Turning to `O=C1c2ccccc2C(=O)N1CCCc1nc2ccccc2c(=O)n1-c1nc2ccccc2s1`, the activation is 102% (active).

As to `CCCN(Cc1cc2cccc(C)c2[nH]c1=O)S(C)(=O)=O`, the activation was -2.56% (inactive).

Consider `O=C(COc1ccc([N+](=O)[O-])cc1)Nc1ccc2oc(-c3cccc(F)c3)nc2c1`, for which the activation was 43.6% (inactive).

`CCCN(C)C[C@H]1Oc2ncc(C#CCOC)cc2C(=O)N([C@@H](C)CO)C[C@H]1C`: the activation is 6.77% (inactive).

Consider `Cc1ccn2c(NC(=O)C(C)(C)Oc3ccc(Cl)cc3)c(-c3ccc(F)cc3)nc2c1`, for which the activation is -19% (inactive).

Regarding `C[C@@H]1CN([C@H](C)CO)S(=O)(=O)c2ccc(C#CC3CC3)cc2O[C@H]1CN(C)C(=O)C1CCCCC1`, the activation is -13.7% (inactive).

In the case of `Cn1c(SCC(=O)Nc2c(Cl)cccc2Cl)nnc1-c1ccc(NC(=O)c2ccc(F)cc2)cc1`, the activation is -1.4% (inactive).

Consider `CC(=O)N1C(=S)NC(=O)/C1=C/c1c(Cl)cccc1Cl`, for which the activation is -5.19% (inactive).

As to `O=C1c2ccccc2C(=O)N1CCCn1c2ccccc2c2nc3ccc([N+](=O)[O-])cc3cc21`, the activation was 9.36% (inactive).

`COCC#Cc1cnc2c(c1)C(=O)N([C@H](C)CO)C[C@H](C)[C@H](CN(C)C(=O)CCN1CCCCC1)O2`: the activation was 6.72% (inactive).

As for `COC(=O)COc1cccc(NC(=O)c2cc(OC)c(OC)c(OC)c2)c1`, the activation was 9.43% (inactive).

As to `C[C@@H]1CN([C@@H](C)CO)C(=O)c2cc(/C=C/c3ccccc3)cnc2O[C@H]1CN(C)C(=O)Nc1ccc(C(F)(F)F)cc1`, the activation is -18.8% (inactive).

As to `CCn1cc(CNC(=S)Nc2cc(OC)ccc2OC)cn1`, the activation was -10.5% (inactive).

As for `C[C@@H]1CN([C@H](C)CO)C(=O)c2cc(C#CC3(O)CCCC3)cnc2O[C@H]1CN(C)C(=O)C1CCC1`, the activation is 15% (inactive).

As for `CN(C)CCNc1oc(COc2ccc(F)cc2)nc1C#N`, the activation was -4.45% (inactive).
